Measurements as given in PubChem BioAssay (NCI).
Values joined by “and” are separate entries in the source; they are usually repeats but may differ in a detail not shown here. Equal entries are not always repeated. About 79,000 compounds went through this panel and 15% of them were active in at least one assay; those are over-represented in the sample as a whole. A number with no mark means an inactive call. Active and inactive are the calls of the source. No stated cut-off is given here; in the data, active means growth inhibition above about 70%; inactive means the rest.

Legend:
[1] = NCI Yeast Anticancer Drug Screen. Data for the mec2-1 strain (AID 157); settings: S. cerevisiae mec2-1 strain, active compounds read high
Outline: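 mec2-1 yeast strain, carrying an alteration in DNA damage repair or cell cycle control, was exposed to compounds; growth inhibition was measured relative to vehicle-treated controls.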

[2] = NCI Yeast Anticancer Drug Screen. Data for the sgs1 mgt1 strain (AID 161);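 further: 0% = growth of cultures given vehicle only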; settings: S. cerevisiae sgs1 mgt1 strain, active compounds read high
Outline: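 Yeast cells carrying a defined DNA-repair defect were exposed to test compounds. Growth inhibition was measured relative to vehicle-treated controls.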

[3] = NCI Yeast Anticancer Drug Screen. Data for the cln2 rad14 strain (AID 165);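 further: 0% = growth equal to vehicle treated cultures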; settings: S. cerevisiae cln2 rad14 strain, active compounds read high
Outline: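 Yeast carrying cln2 and rad14 alterations (cell cycle control and DNA damage repair) were exposed to compounds. Growth inhibition was measured against vehicle-treated controls.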

[4] = NCI Yeast Anticancer Drug Screen. Data for the bub3 strain (AID 167); settings: S. cerevisiae bub3 mutant strain, active compounds read high
Outline: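 Screening used yeast with an engineered genetic alteration affecting cell cycle control. Compound-exposed cultures were compared with vehicle cultures, and reduced growth was taken as inhibition.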

[5] = NCI Yeast Anticancer Drug Screen. Data for the mlh1 rad18 strain (AID 175); settings: S. cerevisiae mlh1 rad18 strain growth inhibition, active compounds read high
Outline: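 Growth inhibition of the yeast strain was measured after compound exposure and expressed relative to vehicle-treated controls. The strain carries defined defects in DNA damage repair.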

[6] = NCI Yeast Anticancer Drug Screen. Data for the rad50 strain (AID 155);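 further: 0% = growth of vehicle-only cultures of the same strain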; settings: S. cerevisiae rad50 strain growth inhibition, active compounds read high
Outline: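 Relative growth inhibition (compound vs vehicle) was measured in yeast with a defined repair-gene alteration.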

[7] = at 5.0 µM (retest, dose inferred, filed as 0.5)
[8] = at 50.0 µM (retest, dose inferred, filed as 5.0)

SMILES | growth inhibition [1, 7] | growth inhibition [1, 8] | growth inhibition ([1]; at 50.0 µM) | growth inhibition [2, 7] | growth inhibition [2, 8] | growth inhibition ([2]; at 50.0 µM) | growth inhibition [3, 7] | growth inhibition [3, 8] | growth inhibition ([3]; at 50.0 µM) | growth inhibition [4, 7] | growth inhibition [4, 8] | growth inhibition ([4]; at 50.0 µM) | growth inhibition [5, 7] | growth inhibition [5, 8] | growth inhibition ([5]; at 50.0 µM) | growth inhibition ([6]; at 50.0 µM) | growth inhibition [6, 7] | growth inhibition [6, 8]
O=C(/C(=C/c1ccc2c(c1)OCO2)c1ccccc1)c1ccc(OCCN2CCCC2)cc1 | 3% | -8% | 58.5% | -3% | -16% | 31.1% | -2% | -8% | 12.8% | -7% | -1% | 3.45% | 5% | 19% | 7.35% | – | – | –
Cc1ccc(S(=O)(=O)NC(Cc2ccccc2)C(=O)CCl)cc1 (stereo not drawn) | 66% | 99% (active) | 92.8% (active) | 74% (active) | 98% (active) | 88.8% (active) | 44% | 88% (active) | 84.8% (active) | 79% (active) | 99% (active) | 84.5% (active) | 86% (active) | 98% (active) | 84.7% (active) | – | – | –
O=C(c1ccccc1)C1C(=O)c2ccccc2C1=O | – | – | 1.1% and -21.3% and 20% | – | – | -5.1% and 12.2% and 24.1% | – | – | -20.8% and 17.2% and 17.1% | – | – | -10.4% and -2.95% and 19.4% | – | – | -7.6% and -26.1% and 18.5% | -10.2% and -25.2% and 23.2% | – | –
[Cl][Co][Cl].[NH-]CC[N-]CC[N-]CC[NH-] | – | – | 16.8% and -10.4% and 22.6% | – | – | 13.9% and 16.4% and 32.5% | – | – | 28.4% and 16.1% and 18.5% | – | – | 14.1% and 19.4% and 25.4% | – | – | 6.35% and 12.3% and 47% | 29.6% and -6.2% and 5.8% | – | –
Cc1cc(NC(=S)SCc2ccc(F)cc2)c([N+](=O)[O-])cc1C | 36% | 99% (active) | 98.8% (active) | 87% (active) | 99% (active) | 98.5% (active) | 19% | 97% (active) | 98.8% (active) | 48% | 92% (active) | 99% (active) | 94% (active) | 98% (active) | 99.1% (active) | – | – | –
CCOC(=O)C1=C(Nc2ccc(Cl)c(Cl)c2)OC/C1=N\NS(=O)(=O)c1ccc(C)cc1 | 15% | 15% | 51.9% | 22% | 22% | 80.3% (active) | 5% | 5% | 51.6% | 15% | 15% | 63% | 27% | 27% | 64.2% | – | – | –
C=CCOC(=O)N(C(=O)OCC=C)C(Cc1ccc(O)cc1)C(=O)NNc1ccccc1 (stereo not drawn) | 2% | 33% | 44.5% | – | – | – | 5% | 56% | 39% | 16% | 90% (active) | 70% | 20% | 62% | 84.3% (active) | 53.4% | 17% | 65%
CN1CC[N+](C)(Cc2ccc(C[N+]3(C)CC[N+](C)(Cc4ccc(CCl)cc4)CC3)cc2)CC1 (stereo not drawn) | 4% | 95% (active) | 99.4% (active) | – | – | – | -3% | 95% (active) | 98.1% (active) | 1% | 98% (active) | 99.5% (active) | 2% | 98% (active) | 99.3% (active) | 99.2% (active) | 2% | 97% (active)
Cc1c(N=Nc2cccc(F)c2)c(-c2ccccc2)nn1C(N)=S | 1% | 98% (active) | 99.4% (active) | 3% | 99% (active) | 99.4% (active) | -5% | 96% (active) | 99.1% (active) | 1% | 97% (active) | 99.5% (active) | 0% | 98% (active) | 99.2% (active) | – | – | –
O=C1c2c(F)c(F)c(F)c(F)c2SC2=NCCN12 | -4% | 98% (active) | 80.4% (active) | -10% | 97% (active) | 76.5% (active) | – | – | – | -31% | 99% (active) | 83.2% (active) | 11% | 98% (active) | 78.7% (active) | 78.4% (active) | 2% | 99% (active)
NC(CC(=O)O)c1ccccc1 (stereo not drawn) | – | – | 8.8% and -3.45% and -4.3% | – | – | -5.95% and 2.35% and -0.05% | – | – | 14.2% and -33.1% and -4.9% | – | – | -12.7% and -10.4% and -18.2% | – | – | -8.9% and 9.75% and -24.9% | 6.2% and -0.2% and -0.5% | – | –
Cc1ccc(C(=O)CCCN2CCOCC2)c(C)c1 | 5% | 30% | 38.8% | – | – | – | 29% | 63% | 50.5% | 30% | 69% | 73.8% (active) | 5% | 43% | 72.8% (active) | 77.5% (active) | 13% | 46%
